The values that follow come from PubChem BioAssay (NCATS).

Experiment [1] addresses Lysosomal acid glucosylceramidase (Homo sapiens) (UniProt P04062). In words: Glucocerebrosidase-p2 (AID 348; in the data active = potency below about 10 µM; also: potency is read from the fitted curve at half-maximal effect). The following applies: purified GBA, blue fluorogenic substrate, 40 min. Summed up:
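Compounds titrated from 0.6 nM upwards against 0.2 nM enzyme in pH 5.9 citric acid/KH2PO4, taurocholate, tween-20; blue fluorogenic substrate 80 uM, 40 min room temperature, stopped and read Ex 365/Em 440 for AC50.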

Experiment [2] in a line: AP1 Signaling Pathway (AID 357). Also: % is scaled to controls: 0 for no effect and ±100 for the full control effect. The following applies: ME-180 AP-1-bla reporter, EGF-induced, beta-lactamase ratio, 5 h; at 7.69 µM (top of the series) unless noted. Summed up: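 ME-180 cells with beta-lactamase reporter under AP-1 response element, stimulated with EC50 EGF; compounds tested in titration series, 5 h at 37 °C. CCF4 substrate added 2.5 h at room temperature; 460/530 nm emission ratio gave %activity and AC50.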

The target of experiment [3] is Cytochrome P450 1A2 (Homo sapiens) (UniProt P05177). The experiment in a line: p450-cyp1a2 (AID 410; calls by dose curve; also: potency is read from the fitted curve at half-maximal effect;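 as to activity change, negative = inhibition: -100% = full effect of reference inhibitor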). The conditions noted are these: recombinant CYP1A2, luciferin-ME demethylation, luminescence; series mostly up to 11.4 µM. Summed up: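 Inhibition was calculated relative to 57 uM furafylline (full inhibition). The reaction used human CYP1A2 at 20nM with Luciferin-ME at its Km, 100uM, driven by an NADPH-regenerating system for 60 min at room temperature.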
Chain of Cytochrome P450 1A2 (Homo sapiens) (P05177 whole entry, looked up): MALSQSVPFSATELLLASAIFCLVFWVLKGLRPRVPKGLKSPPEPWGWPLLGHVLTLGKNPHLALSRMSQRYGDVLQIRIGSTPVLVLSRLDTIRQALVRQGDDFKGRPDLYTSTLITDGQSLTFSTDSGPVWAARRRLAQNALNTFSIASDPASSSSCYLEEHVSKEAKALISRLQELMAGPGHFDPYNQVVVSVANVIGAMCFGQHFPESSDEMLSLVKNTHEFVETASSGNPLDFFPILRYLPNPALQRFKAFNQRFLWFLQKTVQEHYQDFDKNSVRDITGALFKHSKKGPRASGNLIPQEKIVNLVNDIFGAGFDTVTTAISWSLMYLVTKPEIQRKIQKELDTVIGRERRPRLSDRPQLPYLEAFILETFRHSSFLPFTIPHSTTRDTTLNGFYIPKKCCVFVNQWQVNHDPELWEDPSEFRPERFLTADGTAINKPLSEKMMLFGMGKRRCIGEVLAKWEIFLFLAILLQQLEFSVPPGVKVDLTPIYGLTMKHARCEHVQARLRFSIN

Experiment [4] can be described thus: NFAT Signaling Pathway (AID 444).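 Also: carbachol stimulus at about its EC50 of 1 µM final; % is scaled to controls: 0 for no effect and ±100 for the full control effect.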 The conditions noted are these: Jurkat NFAT-bla M1, carbachol, beta-lactamase ratio, 5 h; at 7.69 µM (top of the series) unless noted. In short, it runs like this: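 Jurkat cells with NFAT-driven β-lactamase reporter and co-expressed M1 receptor, stimulated with carbachol (final 1 uM, ~EC50), compound titration, 5 h at 37 °C. CCF4 loaded 1 h at RT; 460/530 nm ratio gave %activity and AC50.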

The target in experiment [5] is Glucocorticoid receptor (Homo sapiens) (UniProt P04150). The experiment in a line: GR-GFP Redistribution (AID 450;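 active = compounds whose dose series gives a full or clear partial fitted curve of increased nuclear translocation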; also: potency is read from the fitted curve at half-maximal effect). The following applies: U2OS GR-GFP nuclear translocation, laser cytometry, 2 h.
Chain of Glucocorticoid receptor (Homo sapiens) (P04150 whole entry, looked up, the tested form may be a part): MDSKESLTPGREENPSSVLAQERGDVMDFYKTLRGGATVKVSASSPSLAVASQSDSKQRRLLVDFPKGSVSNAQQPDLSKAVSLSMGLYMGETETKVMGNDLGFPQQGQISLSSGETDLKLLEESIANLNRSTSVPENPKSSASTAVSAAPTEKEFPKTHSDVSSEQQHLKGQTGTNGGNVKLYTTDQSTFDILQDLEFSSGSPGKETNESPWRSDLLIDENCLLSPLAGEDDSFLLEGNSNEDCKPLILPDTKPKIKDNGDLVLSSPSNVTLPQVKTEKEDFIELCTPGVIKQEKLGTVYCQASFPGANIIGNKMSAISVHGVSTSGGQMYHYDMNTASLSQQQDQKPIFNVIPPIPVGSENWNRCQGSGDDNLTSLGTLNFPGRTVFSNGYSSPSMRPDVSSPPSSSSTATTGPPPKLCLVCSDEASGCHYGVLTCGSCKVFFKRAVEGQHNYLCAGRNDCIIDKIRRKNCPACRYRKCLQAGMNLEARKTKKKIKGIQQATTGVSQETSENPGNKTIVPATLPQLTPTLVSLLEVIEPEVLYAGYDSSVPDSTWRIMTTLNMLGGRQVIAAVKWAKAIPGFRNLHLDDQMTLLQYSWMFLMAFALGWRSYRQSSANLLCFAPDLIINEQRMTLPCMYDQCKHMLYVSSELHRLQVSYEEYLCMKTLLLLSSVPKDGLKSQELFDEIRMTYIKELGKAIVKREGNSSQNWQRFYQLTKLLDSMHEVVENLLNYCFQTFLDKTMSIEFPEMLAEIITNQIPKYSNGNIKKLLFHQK
The target is the same in experiment [6]. The experiment in a line: GR-EFC Redistribution (AID 451; calls by dose curve; also: potency is read from the fitted curve at half-maximal effect). The following applies: CHO-K1 GR-EFC translocation, beta-gal luminescence, 2 h. In short, it runs like this: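 CHO-K1 cells expressing nuclear EA and GR-ED fragments of b-gal; compounds titrated up to 46 uM final, 2 h at 37 C. GR nuclear translocation read as complemented b-gal luminescence after 1 h RT detection.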

In experiment [7] the target is Mitogen-activated protein kinase 10 (Mus musculus) (UniProt Q61831). The experiment in a line: JNK3 AlphaScreen Assay (AID 530).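 Also: kinase came from lysate of stimulated human HepG2 cells; signal reports phosphorylation of biotinylated GST-cJun 1-79 at Ser73 with 10 µM ATP; % is scaled to controls: 0 for no effect and ±100 for the full control effect.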 The following applies: JNK3 lysate, c-Jun phosphorylation; series mostly up to 11.4 µM. In short, it runs like this:
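qHTS format: compounds tested as titrations against IL-1beta/TNF-alpha-activated HepG2 lysate JNK3 with biotin-GST-cJun substrate and 10 uM ATP at room temperature. Loss of anti-phospho-cJun AlphaScreen signal indicates inhibition.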
A general note: Alpha assays give light when donor and acceptor beads are brought close together.

Experiment [8] concerns the target 3',5'-cyclic-AMP phosphodiesterase 4B (Homo sapiens) (UniProt Q07343). In words: qHTS Assay for Inhibitors of PDE-IV (AID 607; active = well fitted activation curve with a large enough effect in the main read-out, with a control signal flat, not every such curve was filed as active; also: % of control where 0% means no effect). The following applies: HEK293 ACTOne CNG channel cells, membrane potential fluorescence; series mostly up to 22.9 µM. In short, it runs like this:
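The readout is membrane depolarisation from a cAMP-sensing CNG channel, detected with a potential dye at ex 535/em 590. Cells were HEK293-derived (endogenous PDE-IV) at 1000 cells/well, titrated up to 22.9 uM final.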
Background: Quantitative high-throughput screening tests each substance at several concentrations.

Experiment [9] deals with Cytochrome P450 3A4 (Homo sapiens) (UniProt P08684). In words: qHTS Assay for Activators of Cytochrome P450 3A4 (AID 885; active = well fitted curve in the direction sought with a large enough effect; an effect the other way counts as inactive or inconclusive; also: nearly all actives have a fitted effect of over 65% in size). The conditions noted are these: recombinant CYP3A4, Luciferin-PPXE luminescence, 60 min; series mostly up to 11.4 µM. Summed up:
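Steps: enzyme/substrate mix dispensed; compound added, 10 min RT; NADPH regeneration solution added, 60 min RT; luciferin detection buffer stops reaction; 20 min later luminescence measured.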

Experiment [10] deals with Cytochrome P450 2C19 (Homo sapiens) (UniProt P33261). In words: qHTS Assay for Inhibitors and Substrates of Cytochrome P450 2C19 (AID 899; active = well fitted curve in the direction sought with a large enough effect; an effect the other way counts as inactive or inconclusive; also: nearly all actives have a fitted effect of over 60% in size; also: potency is read from the fitted curve at half-maximal effect). The following applies: recombinant CYP2C19, luciferin-H EGE luminescence; series mostly up to 11.4 µM. Summed up: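 5 nM human CYP2C19 with 10uM Luciferin-H EGE (at KM) in 50mM KPO4, compound preincubated 10 min at 37C, then NADPH regeneration for 60 min at 37C. Luciferin read by luminescence after detection reagent; normalized to 57uM ketoconazole as full inhibition.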
Chain of Cytochrome P450 2C19 (Homo sapiens) (P33261 whole entry, looked up): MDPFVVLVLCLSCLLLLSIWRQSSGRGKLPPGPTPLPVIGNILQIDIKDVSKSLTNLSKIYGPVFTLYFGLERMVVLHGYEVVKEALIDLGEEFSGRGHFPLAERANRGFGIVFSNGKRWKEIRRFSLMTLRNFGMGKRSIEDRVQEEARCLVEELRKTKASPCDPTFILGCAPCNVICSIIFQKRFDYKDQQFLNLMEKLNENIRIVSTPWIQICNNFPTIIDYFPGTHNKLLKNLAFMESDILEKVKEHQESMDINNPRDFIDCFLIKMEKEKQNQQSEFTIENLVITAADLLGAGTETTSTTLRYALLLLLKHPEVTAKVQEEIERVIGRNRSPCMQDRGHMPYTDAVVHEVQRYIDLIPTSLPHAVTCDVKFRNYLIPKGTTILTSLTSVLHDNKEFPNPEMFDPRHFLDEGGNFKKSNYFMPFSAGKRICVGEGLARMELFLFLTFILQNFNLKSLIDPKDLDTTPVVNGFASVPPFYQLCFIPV

A short description of experiment [11]: Stat Signaling Pathway (AID 446).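 Also: ME-180 cervical cancer cells given 40 pM IL-6 alongside compound; SIE-controlled beta-lactamase reporter measured as 460/530 nm FRET emission ratio; % is scaled to controls: 0 for no effect and ±100 for the full control effect.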 The following applies: ME-180 SIE beta-lactamase reporter, IL-6 stimulated, 5 h; at 7.69 µM (top of the series) unless noted. In short, it runs like this:
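Screening format detects activators and inhibitors alike: ME-180 SIE-bla cells stimulated at 40 pM IL-6 for 5 hrs with compound, then dual-emission beta-lactamase read at 405 nm excitation.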

The structures appear in SMILES notation. A number with no mark means an inactive call. Inconclusive results are not listed. The source made the active and inactive calls. Unless noted, calls follow the shape of the dose curve; as a rule, active = well fitted curve in either direction with a large enough effect (not every such curve was filed as active); inconclusive = small, poorly fitted or top-dose-only effect, or another doubt; inactive = flat fitted curve, though single readings scatter.

Chain of 3',5'-cyclic-AMP phosphodiesterase 4B (Homo sapiens) (Q07343 whole entry, looked up): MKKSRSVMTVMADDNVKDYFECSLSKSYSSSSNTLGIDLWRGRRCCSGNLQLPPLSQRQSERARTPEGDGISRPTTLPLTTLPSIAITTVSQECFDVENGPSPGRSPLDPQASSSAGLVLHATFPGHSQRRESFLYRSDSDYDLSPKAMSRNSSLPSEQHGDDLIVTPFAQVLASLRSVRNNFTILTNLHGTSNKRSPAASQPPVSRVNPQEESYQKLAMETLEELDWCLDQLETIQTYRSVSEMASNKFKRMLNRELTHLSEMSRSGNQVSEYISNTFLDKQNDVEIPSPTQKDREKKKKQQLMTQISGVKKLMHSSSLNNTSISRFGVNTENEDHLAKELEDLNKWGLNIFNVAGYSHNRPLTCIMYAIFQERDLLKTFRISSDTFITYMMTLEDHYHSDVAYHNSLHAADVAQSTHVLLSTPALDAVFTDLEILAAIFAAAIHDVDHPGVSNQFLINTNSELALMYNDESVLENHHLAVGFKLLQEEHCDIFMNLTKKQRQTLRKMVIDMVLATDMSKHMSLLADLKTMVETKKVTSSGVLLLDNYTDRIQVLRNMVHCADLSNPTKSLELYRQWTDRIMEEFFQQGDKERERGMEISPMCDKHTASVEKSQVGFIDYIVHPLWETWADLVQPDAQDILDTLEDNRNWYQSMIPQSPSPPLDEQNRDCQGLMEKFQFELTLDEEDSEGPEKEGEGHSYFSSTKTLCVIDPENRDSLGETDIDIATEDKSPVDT
Chain of Lysosomal acid glucosylceramidase (Homo sapiens) (P04062 whole entry, looked up): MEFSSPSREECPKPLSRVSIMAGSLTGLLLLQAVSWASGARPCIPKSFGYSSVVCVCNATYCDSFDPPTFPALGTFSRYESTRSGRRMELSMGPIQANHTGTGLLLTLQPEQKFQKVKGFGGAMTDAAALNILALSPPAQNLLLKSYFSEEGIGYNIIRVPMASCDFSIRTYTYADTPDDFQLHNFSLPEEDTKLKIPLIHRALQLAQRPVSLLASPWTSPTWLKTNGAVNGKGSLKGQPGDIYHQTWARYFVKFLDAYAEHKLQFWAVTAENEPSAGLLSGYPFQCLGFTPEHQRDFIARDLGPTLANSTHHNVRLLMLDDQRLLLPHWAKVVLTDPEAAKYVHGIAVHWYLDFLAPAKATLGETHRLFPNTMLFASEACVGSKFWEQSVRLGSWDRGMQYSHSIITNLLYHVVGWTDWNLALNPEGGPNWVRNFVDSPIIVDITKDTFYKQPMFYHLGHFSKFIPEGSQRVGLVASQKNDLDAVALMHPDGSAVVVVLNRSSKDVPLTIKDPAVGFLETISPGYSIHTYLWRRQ
Chain of Cytochrome P450 3A4 (Homo sapiens) (P08684 whole entry, looked up): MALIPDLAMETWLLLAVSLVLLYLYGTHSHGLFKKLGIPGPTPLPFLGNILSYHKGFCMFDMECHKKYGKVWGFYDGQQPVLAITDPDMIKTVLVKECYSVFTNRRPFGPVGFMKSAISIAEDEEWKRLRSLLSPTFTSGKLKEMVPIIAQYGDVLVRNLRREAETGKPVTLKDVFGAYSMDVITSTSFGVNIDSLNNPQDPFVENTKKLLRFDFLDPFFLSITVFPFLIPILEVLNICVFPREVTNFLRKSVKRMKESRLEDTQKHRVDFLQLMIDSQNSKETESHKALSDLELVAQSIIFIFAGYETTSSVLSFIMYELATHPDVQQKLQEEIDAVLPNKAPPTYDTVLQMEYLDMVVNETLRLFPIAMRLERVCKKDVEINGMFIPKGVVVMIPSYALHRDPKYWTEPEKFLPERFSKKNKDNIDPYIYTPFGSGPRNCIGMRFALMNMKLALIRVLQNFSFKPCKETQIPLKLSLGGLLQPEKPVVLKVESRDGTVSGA

For `S=C(CSc1ccccc1)Nc1cccc2ccccc12`, the Potency was > 11.4 µM in experiment [1]; 1.26 µM (active) in experiment [3]; > 46 µM in [5]; > 9.22 µM in experiment [6]; 0.794 µM (active) in experiment [10]. In addition, the activity change, negative = inhibition in experiment [2] is 8.58%; in experiment [4] it was -12.1%. Further, the Potency entry in [7], in [8] and in experiment [9] was “inactive” each time.
`O=C(O)CSc1ccn(Cc2ccccc2)c1`: the Potency in experiment [1] is > 11.4 µM; in experiment [5], > 46 µM; in [6], > 9.22 µM. The activity change, negative = inhibition in experiment [2] is -4.91%; in experiment [4], 1.69%. The Potency result in [3], in experiment [7], in [8] and in experiment [10] was “inactive” in each case.
As for `O=C(O)CCNc1ncnc2nc[nH]c12`, the Potency in experiment [1] was > 11.4 µM; in experiment [5], > 46 µM; in experiment [6] it was > 9.22 µM. For the same compound, the activity change, negative = inhibition in experiment [2] was 8.82%. In addition, the Potency result in experiment [3] and in experiment [7] was “inactive” each time. For the same compound, the activity, negative = inhibition in [11] is -5.64%.
With `O=C(O)CSc1nc2ccccc2[nH]1`, the values for the Potency in experiment [1], in [5] and in [6] were > 11.4 µM, > 46 µM and > 9.22 µM, respectively. For the same compound, the activity change, negative = inhibition is 3.97% in experiment [2] and -2.37% in experiment [4]. Besides, the Potency result in experiment [3], in experiment [7] and in experiment [8] was “inactive” each time.
On to `O=C1C=CC(=Nc2cccc3c(N=C4C=CC(=O)O4)cccc23)O1`, for which the results for the Potency in experiment [1], in [5] and in experiment [6] were > 11.4 µM, > 46 µM and > 9.22 µM, respectively. Moreover, in [2], the activity change, negative = inhibition is 5.25%. Further, the Potency entry in experiment [3], in experiment [7] and in [8] was “inactive” each time. The activity, negative = inhibition in experiment [11] was -22.4%.
As for `Cc1ccc(C)c(/C(=N\N=C(N)N)C2CC2)c1`, the Potency in [1] is > 11.4 µM; in [5], > 46 µM; in experiment [6], > 9.22 µM. Moreover, the activity change, negative = inhibition in experiment [2] was -1.56%; in experiment [3], 1.1% [at 2.29 µM]. In addition, the activity, negative = inhibition in experiment [11] was 4.46%. In addition, the Potency entry in experiment [7] and in experiment [8] was “inactive” each time.
For the compound `CN(C)CCC(=O)[C@@]1(O)CC[C@H]2[C@H]3CC=C4C[C@@H](O)CC[C@]4(C)[C@H]3CC[C@]21C`, the Potency in [1] was > 11.4 µM; in [5], > 46 µM; in experiment [6] it was > 9.22 µM. Further, the activity change, negative = inhibition in [2] was 3.32%. Besides, the Potency result in [3], in [7] and in experiment [8] was “inactive” throughout. Also, in [11], the activity, negative = inhibition was -18.3%.
`[O-][N+]1(CC[N+]2([O-])CCCCC2)CCCCC1`: the values for the Potency in [1], in [5] and in [6] were > 11.4 µM, > 46 µM and > 9.22 µM, respectively. Also, the activity change, negative = inhibition in experiment [2] was -8.89%. Also, the Potency entry in experiment [3], in [7] and in [8] was “inactive” in each case. The activity, negative = inhibition in experiment [11] is -8.8%.
As for `CC(C)C12CC[C@@]3(CC[C@H]4[C@@](C)(CCC[C@]4(C)C(=O)O)[C@@H]3C1)[C@@H](CN)C2`, the Potency in experiment [1] is > 11.4 µM; in experiment [5], > 46 µM; in [6] it was > 9.22 µM. Moreover, the activity change, negative = inhibition in experiment [2] was -3.83%. Besides, the Potency entry in experiment [3], in [7] and in experiment [8] was “inactive” throughout. In addition, the activity, negative = inhibition in experiment [11] was 1.18%.
Take `O=C(N/N=C\c1cccc(O)c1)c1ccncc1`: the Potency in experiment [1] was > 11.4 µM; in experiment [5] it was > 46 µM; in experiment [6] it was > 9.22 µM. The activity change, negative = inhibition in experiment [2] is -2.52%. Moreover, the Potency result in experiment [3], in experiment [7] and in [8] was “inactive” in each case. Also, the activity, negative = inhibition in [11] is 4.22%.
`N/N=C1/CC(=O)NC(=O)N1`: the Potency in experiment [1] was > 11.4 µM; in experiment [3], 0.631 µM (active); in experiment [5] it was > 46 µM; in experiment [6], > 9.22 µM. In addition, the activity change, negative = inhibition in experiment [2] was 2.16%. Besides, the activity, negative = inhibition in experiment [11] is -13%. The Potency result in [7] and in [8] was “inactive” each time.
With `CCN(CC)CC[n+]1ccc2c(C)c3[nH]c4ccccc4c3c(C)c2c1`, the Potency in [1] is > 11.4 µM; in experiment [3], 2.51 µM (active); in [5], > 46 µM; in [6] it was > 9.22 µM. Also, the activity change, negative = inhibition in [2] was -22.3%. In addition, in experiment [11], the activity, negative = inhibition is 29.6%. In addition, the Potency result in experiment [7] and in experiment [8] was “inactive” each time.
Turning to `c1ccc([P+](CC[P+](c2ccccc2)(c2ccccc2)c2ccccc2)(c2ccccc2)c2ccccc2)cc1`, the Potency in experiment [1] was > 11.4 µM; in experiment [5], > 46 µM; in [6], > 9.22 µM. Also, the activity change, negative = inhibition in experiment [2] was 1.2%. Also, the Potency result in experiment [3], in experiment [7] and in experiment [8] was “inactive” each time. In addition, the activity, negative = inhibition in experiment [11] is 7.49%.
In the case of `C[C@@]12CC[C@@H]3[C@H](CCC4=CC(=O)CC[C@]43C)[C@@H]1CC[C@@H]2C(=O)Cn1cnc2c(=S)nc[nH]c21`, the figures for the Potency in [1], in [5] and in experiment [6] were > 11.4 µM, > 46 µM and > 9.22 µM, respectively. The activity change, negative = inhibition in [2] is 2.82%. The Potency entry in [3], in [7] and in [8] was “inactive” each time. Also, in experiment [11], the activity, negative = inhibition was -2.06%.
